Some structures have more than one record in an assay (separate samples or runs), and their calls can disagree. Calls of active or inactive are those of the source. Rule for the calls: active = hit-call score of the fitted dose curve at least 0.9, where 1 is the maximum; inactive = score below 0.9.

Outcome and AC50 data for 31 molecules are collected here from PubChem BioAssay (EPA / NIEHS).

Read-out in the test: ABC Transporter (ABCC2), ABCC2 (gene 1244)
As to the kind of experiment: LTEA_HepaRG_ABCC2: Life Technologies and Expression Analysis (LTEA) Assay for ABC Transporter (ABCC2) using HepaRG (AID 2283464). To be noted: mRNA level, 48 h; actives raise or lower the signal. Here is the method: LTEA_HepaRG is a cell based, multiplexed-readout assay that uses HepaRG, a human liver cell line, with measurements taken at 48 hours after chemical dosing on a 96-well plate.LTEA_HepaRG_ABCC2 is one of 102 assay component(s) measured in the LTEA HepaRG cell culture assay. It is a marker of Steatosis/NR mediated transport.Data from the assay component LTEA_HepaRG_ABCC2 was analyzed into 1 endpoint. This assay endpoint, LTEA_HepaRG_ABCC2, was analyzed with bidirectional fitting relative to DMSO as the negative control and baseline of activity. Using a type of inducible reporter, measures of mRNA induction for gain or loss-of-signal activity can be used to understand regulation of transcription factor activity. To generalize the intended target to other relatable targets, this assay endpoint is annotated to the transporter intended target family, where the subfamily is ABC transporter.
A total of 1060 chemcials from the ToxCast library were tested in eight-point concentration-response experiments. Cell culture and cytotoxicity assays were conducted at Thermo Fisher Scientific's Custom Services facility (Madison, WI). A single lot of human HepaRG cells (Thermo Fisher Scientific, Frederick, MD) was used for the cell culture experiments. 96-well format collagen type I coated plates of human HepaRG cells were prepared using established methods. Briefly, cryopreserved HepaRG cells were thawed, plated at a density of approximately 100,000 cells/well in HepaRG Thaw, Plate, and General Purpose media (HPRG770, Thermo Fisher Scientific), and incubated for 48 hours. 0.5% DMSO was selected as vehicle control to balance the requisite need of DMSO in HepaRG cultures to maintain differentiation (for example, baseline metabolism, proportions of hepatocytes vs. cholangiocytes), while enabling further hepatic receptor pathway activation (for example, PXR and CAR) in response to chemical exposure. 48 hours after plating, the culture medium was replaced with HepaRG Serum-Free Incudtion Media. Cells were exposed to each test chemical in duplicate and maintained in CO2 incubators for another 48 hours. Chemical plates were thawed to room temperature and 200x concentrations of treatment groups were prepared. 8-point conentration-reponse curves were made with the highest exposure at 100 uM, followed by half-log dilutions, all in 0.5% DMSO. Each test plate contained variouse controls, induction positive controls (1mM phenobarbital), cytotoxicity positive controls ([…] aflatoxin B1), vehicle controls (0.5% DMSO), and total lysis controls (0.5% DMSO). Cell morphology images were taken using an Essen IncuCyte FLR automated microscope, with six 96-well plates imaged in about 24 minutes. Images were captured and exported and JPEG files. Spent culture media was transfered to black-well plates for the LDH assay, and remaining media was sorted at -80 C for later use. Cells were treated with RLT buffer and frozen until shipped for gene expression analysis. Total RNA was isolated from the cell suspension in 75 uL of Buffer RLT (Qiagen, Germantown, MD 20874) by Quintiles/Expression Analysis (Durham, NC) using a custom isolation procedure. Total RNA from each plate well was transferred to a preamplification plate. Fluidigm's 96.96 Dynamic ArrayTM (Fluidigm, Amsterdam, the Netherlands) technology was used for gene expression analyses by quantitative reverse transcription polymerase chain reaction (qRT-PCR, performed by Quintiles/Expression Analysis, Durham, NC)89. Standard TaqManTM Assays (Applied Biosystems/ThermoFisher Scientific, Foster City, CA) were used to assess the expression of 93 genes selected based on their selectivity and sensitivity to important hepatic receptors known to be modulated by environmental chemicals; importance in human hepatocyte functionality; and hepatotoxicity. […]
Turning to `CC(C)(C)CC(C)(C)c1ccc(O)cc1`, the call was inactive.

With `O=C(O)C(F)(F)C(F)(F)C(F)(F)C(F)(F)C(F)(F)C(F)(F)F`, the molecule was called inactive.

For orientation: AC50 means the midpoint of the concentration-response curve, whichever way the signal moves. In the case of `C=C(C)C(=O)[O][Sn]([CH2]CCC)([CH2]CCC)[CH2]CCC`, the AC50 is 3.35 µM (active).

For the molecule `ClCC(Cl)CCl`, the molecule was classed as inactive.

In the case of `CCCCCCCCc1ccc(O)cc1`, the call was inactive.

On to `COc1cc(-c2ccc(N)c(OC)c2)ccc1N`, for which the molecule was classed as inactive and the concentration at half-maximal activity (AC50) is 50 µM (active).

Take `Cc1ccccc1N`: the molecule was called inactive.

Turning to `C[C@]12CCC(=O)C[C@@H]1CC[C@@H]1[C@@H]2CC[C@]2(C)[C@@H](O)CC[C@@H]12`, the molecule was called inactive.

Take `CC(C)(c1ccccc1)c1ccc(O)c(C(C)(C)c2ccccc2)c1`: the AC50 was 12.7 µM (active).

`CCOP(=S)(OCC)SCSP(=S)(OCC)OCC`: the half-maximal activity concentration (AC50) is 50 µM (active).

Take `C[C@@H]1C[C@@H]([C@H](O)CC2CC(=O)NC(=O)C2)C(=O)[C@@H](C)C1`: the AC50 was 27.3 µM (active).

For `O=C1C2(Cl)C3(Cl)C4(Cl)C(Cl)(Cl)C5(Cl)C3(Cl)C1(Cl)C5(Cl)C24Cl` (configuration not stated), the AC50 was 93.6 µM (active).

`O=C(Nc1ccc2[nH]ccc2c1)c1cc2cc(F)ccc2n1Cc1cccc(F)c1`: the AC50 was 78.2 µM (active).

For `O=c1[nH]c(=O)[nH]c(=O)[nH]1`, the call was inactive.

As to `CCC(C)(C)c1ccc(O)c(C(C)(C)CC)c1`, the call was inactive.

Consider `ClC1(Cl)C2(Cl)C3(Cl)C4(Cl)C(Cl)(Cl)C5(Cl)C3(Cl)C1(Cl)C5(Cl)C24Cl` (configuration not stated), for which the call was inactive.

Turning to `NC(=O)O`, the outcome was inactive.

In the case of `O=[N+]([O-])c1ccc(O)c([N+](=O)[O-])c1`, the AC50 is 13.3 µM (active).

For the molecule `CC(C)(OO)c1ccccc1`, the result was inactive.

In the case of `CC(=O)[O][Hg][c]1ccccc1`, the AC50 was 27.2 µM (active).

Regarding `CC12CC1(C)C(=O)N(c1cc(Cl)cc(Cl)c1)C2=O` (configuration not stated), the molecule was called inactive.

`C=CC(=O)OCCCCCC(C)C`: the call was inactive.

As for `Cn1sc(Cl)cc1=O`, the molecule was called inactive.

Take `O=C(O)C(F)(F)C(F)(F)C(F)(F)C(F)(F)C(F)(F)C(F)(F)C(F)(F)C(F)(F)C(F)(F)C(F)(F)F`: the molecule was classed as inactive.

Regarding `Oc1cccc2cccnc12`, the call was inactive.

As to `CC(C)(C)c1cc(O)ccc1O`, the outcome was inactive.

`CCOP(=S)(OCC)Oc1nc(Cl)c(Cl)cc1Cl`: the outcome was inactive.

For `CN(C)N=O`, the result was inactive.

With `CCC(=O)C(CC(C)N(C)C)(c1ccccc1)c1ccccc1` (configuration not stated), the molecule was called inactive.

In the case of `O=C(O)C(Cl)(Cl)Cl`, the molecule was classed as inactive.

Regarding `CCN1CCC2(CC1)COc1cc3c(cc12)N(C(=O)c1ccc(-c2ccc(-c4nnc(C)o4)cc2C)cc1)CC3`, the AC50 is 18.5 µM (active).
